Laboratory results reported in PubChem BioAssay (NCATS).
Records with an inconclusive call do not appear. Active and inactive are the calls of the source. Unless noted, calls follow the shape of the dose curve; as a rule, active = well fitted inhibition curve with a large enough effect; inconclusive = small, poorly fitted or top-dose-only effect; inactive = flat fitted curve, though single readings scatter.

Legend:
[1] = AP1 Signaling Pathway (AID 357; active = well fitted curve in either direction with a large enough effect, not every such curve was filed as active; also: % is scaled to controls: 0 for no effect and ±100 for the full control effect)
Outline: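 ME-180 cells with beta-lactamase reporter under AP-1 response element, stimulated with EC50 EGF; compounds tested in titration series, 5 h at 37 °C. CCF4 substrate added 2.5 h at room temperature; 460/530 nm emission ratio gave %activity and AC50.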

[2] = biological target: Cytochrome P450 1A2 (Homo sapiens) (UniProt P05177); assay: p450-cyp1a2 (AID 410; calls by dose curve;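 also: -100% = full effect of reference inhibitor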)
Outline: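 O-Demethylation of luciferin 6' methyl ether by human CYP1A2 is monitored as luciferase luminescence. Substrate sits at Km (100uM); enzyme is 20nM. Values are scaled to 57 uM furafylline as maximal inhibition.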

[3] = NFAT Signaling Pathway (AID 444; active = well fitted curve in either direction with a large enough effect, not every such curve was filed as active;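 also: carbachol stimulus at about its EC50 of 1 µM final; % is scaled to controls: 0 for no effect and ±100 for the full control effect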); conditions: Jurkat NFAT-bla M1, carbachol, beta-lactamase ratio, 5 h; at 17.2 µM (top of the series) unless noted
Outline: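 Read-out: CCF4 FRET ratio (460 nm/530 nm) after 1 h RT dye loading, used for %activity and AC50 from titration series. Cells: Jurkat NFAT-β-lactamase/M1 line, treated with compound plus 1 uM carbachol for 5 h, 37 °C.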

[4] = Stat Signaling Pathway (AID 446; active = well fitted curve in either direction with a large enough effect, not every such curve was filed as active;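 also: ME-180 cervical cancer cells given 40 pM IL-6 alongside compound; SIE-controlled beta-lactamase reporter measured as 460/530 nm FRET emission ratio; % is scaled to controls: 0 for no effect and ±100 for the full control effect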)
Outline: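 Emission at 460 and 530 nm (excitation 405 nm) reports SIE-controlled beta-lactamase in ME-180 cells. Cells received compound with 40 pM IL-6 for 5 hrs at 37 C; data scaled between 300 pM IL-6 and 125 nM JAK-inhibitor controls.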

[5] = biological target: Glucocorticoid receptor (Homo sapiens) (UniProt P04150); assay: GR-GFP Redistribution (AID 450;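 active = compounds whose dose series gives a full or clear partial fitted curve of increased nuclear translocation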; also: potency is read from the fitted curve at half-maximal effect); conditions: U2OS GR-GFP nuclear translocation, laser cytometry, 2 h
[6] = biological target: Glucocorticoid receptor (Homo sapiens) (UniProt P04150); assay: GR-EFC Redistribution (AID 451; calls by dose curve; also: potency is read from the fitted curve at half-maximal effect); conditions: CHO-K1 GR-EFC translocation, beta-gal luminescence, 2 h
Outline: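 Translocation of GR-ED fusion to nuclear EA restores b-gal, read by luminescence after 1 h room-temperature detection. Engineered CHO-K1 biosensor cells, 1,000/well, exposed 2 h at 37 C to titrations up to 46 uM final.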

[7] = biological target: Mitogen-activated protein kinase 10 (Mus musculus) (UniProt Q61831); assay: JNK3 AlphaScreen Assay (AID 530; active = well fitted curve in either direction with a large enough effect, not every such curve was filed as active;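 also: kinase came from lysate of stimulated human HepG2 cells; signal reports phosphorylation of biotinylated GST-cJun 1-79 at Ser73 with 10 µM ATP; % is scaled to controls: 0 for no effect and ±100 for the full control effect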)
Outline: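 qHTS titrations with 15 min compound pre-incubation before adding ATP (10 uM final). Read-out: AlphaScreen of Ser73-phosphorylated biotin-GST-cJun using HepG2 lysate JNK3 activated by IL-1β and TNFα.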

[8] = biological target: 3',5'-cyclic-AMP phosphodiesterase 4B (Homo sapiens) (UniProt Q07343); assay: qHTS Assay for Inhibitors of PDE-IV (AID 607; active = well fitted activation curve with a large enough effect in the main read-out, with a control signal flat, not every such curve was filed as active; also: % of control where 0% means no effect)
Outline: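 The readout is membrane depolarisation from a cAMP-sensing CNG channel, detected with a potential dye at ex 535/em 590. Cells were HEK293-derived (endogenous PDE-IV) at 1000 cells/well, titrated up to 22.9 uM final.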

[9] = qHTS Assay for Lipid Storage Modulators (AID 1519; calls by dose curve); conditions: Drosophila S3 cells, BODIPY lipid droplet/cell ratio, laser cytometry, cells loaded with oleic acid; for activity change, negative = inhibition: at 25.7 µM (top of the series)
Outline: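 Cells seeded at 5,000 per well were treated with compounds over a concentration series and loaded with oleic acid (400 uM, as added). Lipid droplet fluorescence (488 nm excitation, 500-530 nm channel) was read by laser-scanning cytometry and normalized to 20 uM Triacsin C.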

[10] = biological target: Ubiquitin carboxyl-terminal hydrolase 1 (Homo sapiens) (UniProt O94782); assay: Inhibitors of USP1/UAF1: Pilot qHTS (AID 504865);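 also: rhodamine fluorescence freed from ubiquitin-rhodamine substrate followed over time; top concentration of the series differs between compounds; % is scaled to controls: 0 for no effect and ±100 for the full control effect; nearly all actives have a fitted effect of over 35% in size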
Outline: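 1nM USP1/UAF1 + cpd, 15 min RT; start w/ Ub-Rho 150nM final; kinetic FL 480/540 nm, 6 reads q60 s. Buffer 50mM HEPES pH 7.8, 0.5mM EDTA, 1mM TCEP, 0.01% Tween-20, 0.1 mg/ml BSA.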

[11] = biological target: Luciferin 4-monooxygenase (Photinus pyralis) (UniProt P08659); assay: Biochemical firefly luciferase enzyme assay for NPC (AID 624030);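 also: purified P. pyralis luciferase at 10 nM with luciferin and ATP substrate; 0% = DMSO and -100% = full luciferase inhibition by PTC124 control; nearly all actives have a fitted effect of over 70% in size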
Outline: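 Direct inhibition of firefly luciferase enzyme (10 nM final, 50 mM Tris Acetate) assessed by luminescence within 5 minutes. Percent activity scaled between DMSO and PTC124 positive control, with concentration-effect curves classified by fit quality and response.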

[12] = qHTS profiling for inhibitors of Plasmodium falciparum proliferation (AID 504749); also: nearly all actives have a fitted effect of over 60% in size; also: potency is read from the fitted curve at half-maximal effect;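 as to activity, negative = inhibition: 0% = DMSO vehicle and full inhibition = artemisinin control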; conditions: P. falciparum in erythrocytes, SYBR Green DNA, 72 h, at 12.8 µM (top of the series)
Outline: (§1)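 SYBR Green fluorescence of parasite DNA, read after lysis and overnight dark incubation, measured growth over 72 h in erythrocyte culture at 0.3% parasitemia and 2.5% hematocrit. Data normalised to DMSO and 0.29 uM artemisinin, with plate-drift correction.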

[13] = test system: C2A; assay: as above; conditions: P. falciparum in erythrocytes, SYBR Green DNA, 72 h; series mostly up to 12.8 µM
Outline: as §1

[14] = test system: CP217; assay: as above; conditions: P. falciparum in erythrocytes, SYBR Green DNA, 72 h; series mostly up to 12.8 µM
Outline: as §1

[15] = test system: CP238; assay: as above; conditions: P. falciparum in erythrocytes, SYBR Green DNA, 72 h; series mostly up to 12.8 µM
Outline: as §1

[16] = test system: CP250; assay: as above; conditions: P. falciparum in erythrocytes, SYBR Green DNA, 72 h; series mostly up to 12.8 µM
Outline: as §1

[17] = test system: FAB9; assay: as above; conditions: P. falciparum in erythrocytes, SYBR Green DNA, 72 h; series mostly up to 12.8 µM
Outline: as §1

[18] = test system: JCK; assay: as above; conditions: P. falciparum in erythrocytes, SYBR Green DNA, 72 h; series mostly up to 12.8 µM
Outline: as §1

[19] = test system: SC27B; assay: as above; conditions: P. falciparum in erythrocytes, SYBR Green DNA, 72 h; series mostly up to 12.8 µM
Outline: as §1

[20] = test system: CP256; assay: as above; conditions: P. falciparum in erythrocytes, SYBR Green DNA, 72 h; series mostly up to 12.8 µM
Outline: as §1

[21] = measured here: cell count channel max response
[22] = measured here: lipid channel max response

Cytochrome P450 1A2 (Homo sapiens), sequence (P05177 whole entry, looked up): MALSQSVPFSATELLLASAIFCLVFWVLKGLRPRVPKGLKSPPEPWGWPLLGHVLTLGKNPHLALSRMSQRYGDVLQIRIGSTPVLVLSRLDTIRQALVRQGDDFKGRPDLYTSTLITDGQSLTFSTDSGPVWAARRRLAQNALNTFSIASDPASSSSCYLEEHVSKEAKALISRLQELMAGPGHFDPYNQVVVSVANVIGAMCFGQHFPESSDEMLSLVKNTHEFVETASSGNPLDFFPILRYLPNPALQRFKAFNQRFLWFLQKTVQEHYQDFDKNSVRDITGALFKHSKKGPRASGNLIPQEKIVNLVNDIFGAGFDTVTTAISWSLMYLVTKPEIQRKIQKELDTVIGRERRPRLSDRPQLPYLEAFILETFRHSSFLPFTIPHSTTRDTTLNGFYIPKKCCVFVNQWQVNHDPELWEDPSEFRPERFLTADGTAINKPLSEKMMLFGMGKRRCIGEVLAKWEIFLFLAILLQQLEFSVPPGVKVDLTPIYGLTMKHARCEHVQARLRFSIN
Luciferin 4-monooxygenase (Photinus pyralis), sequence (P08659 whole entry, looked up): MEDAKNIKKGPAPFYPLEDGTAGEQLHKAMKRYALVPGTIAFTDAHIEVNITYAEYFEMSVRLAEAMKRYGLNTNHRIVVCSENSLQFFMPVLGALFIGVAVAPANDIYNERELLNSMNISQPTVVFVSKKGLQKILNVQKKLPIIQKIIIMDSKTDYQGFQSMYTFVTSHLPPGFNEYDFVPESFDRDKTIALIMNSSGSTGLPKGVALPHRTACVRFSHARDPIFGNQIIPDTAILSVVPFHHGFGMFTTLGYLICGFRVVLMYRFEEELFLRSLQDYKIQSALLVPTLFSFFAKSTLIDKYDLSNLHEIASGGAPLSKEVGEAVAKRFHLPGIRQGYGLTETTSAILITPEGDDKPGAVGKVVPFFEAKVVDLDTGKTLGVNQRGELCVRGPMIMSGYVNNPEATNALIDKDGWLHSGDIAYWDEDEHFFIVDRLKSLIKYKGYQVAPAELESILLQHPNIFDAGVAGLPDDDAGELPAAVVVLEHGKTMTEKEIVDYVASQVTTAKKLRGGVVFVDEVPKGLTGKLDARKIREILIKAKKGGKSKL
Glucocorticoid receptor (Homo sapiens), sequence (P04150 whole entry, looked up, the tested form may be a part): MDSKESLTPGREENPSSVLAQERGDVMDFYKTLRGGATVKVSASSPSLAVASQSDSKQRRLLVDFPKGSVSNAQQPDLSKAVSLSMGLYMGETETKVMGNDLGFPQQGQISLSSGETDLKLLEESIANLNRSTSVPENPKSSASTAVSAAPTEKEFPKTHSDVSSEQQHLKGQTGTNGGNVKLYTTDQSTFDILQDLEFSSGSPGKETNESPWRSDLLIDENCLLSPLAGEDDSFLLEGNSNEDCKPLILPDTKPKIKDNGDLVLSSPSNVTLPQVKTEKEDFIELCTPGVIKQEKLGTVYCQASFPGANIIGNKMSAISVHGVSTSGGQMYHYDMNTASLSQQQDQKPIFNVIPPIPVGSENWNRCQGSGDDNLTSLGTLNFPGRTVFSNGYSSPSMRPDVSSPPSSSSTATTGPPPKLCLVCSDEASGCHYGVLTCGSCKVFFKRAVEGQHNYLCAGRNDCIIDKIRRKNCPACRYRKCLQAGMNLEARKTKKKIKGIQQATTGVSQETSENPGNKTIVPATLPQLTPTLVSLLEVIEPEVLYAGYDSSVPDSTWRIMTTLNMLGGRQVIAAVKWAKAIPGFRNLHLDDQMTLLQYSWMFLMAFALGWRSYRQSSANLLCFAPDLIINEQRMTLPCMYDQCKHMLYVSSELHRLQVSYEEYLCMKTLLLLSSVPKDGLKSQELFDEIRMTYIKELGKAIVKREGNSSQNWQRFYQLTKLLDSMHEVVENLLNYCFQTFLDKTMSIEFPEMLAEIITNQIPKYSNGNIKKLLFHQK
Ubiquitin carboxyl-terminal hydrolase 1 (Homo sapiens), sequence (O94782 whole entry, looked up): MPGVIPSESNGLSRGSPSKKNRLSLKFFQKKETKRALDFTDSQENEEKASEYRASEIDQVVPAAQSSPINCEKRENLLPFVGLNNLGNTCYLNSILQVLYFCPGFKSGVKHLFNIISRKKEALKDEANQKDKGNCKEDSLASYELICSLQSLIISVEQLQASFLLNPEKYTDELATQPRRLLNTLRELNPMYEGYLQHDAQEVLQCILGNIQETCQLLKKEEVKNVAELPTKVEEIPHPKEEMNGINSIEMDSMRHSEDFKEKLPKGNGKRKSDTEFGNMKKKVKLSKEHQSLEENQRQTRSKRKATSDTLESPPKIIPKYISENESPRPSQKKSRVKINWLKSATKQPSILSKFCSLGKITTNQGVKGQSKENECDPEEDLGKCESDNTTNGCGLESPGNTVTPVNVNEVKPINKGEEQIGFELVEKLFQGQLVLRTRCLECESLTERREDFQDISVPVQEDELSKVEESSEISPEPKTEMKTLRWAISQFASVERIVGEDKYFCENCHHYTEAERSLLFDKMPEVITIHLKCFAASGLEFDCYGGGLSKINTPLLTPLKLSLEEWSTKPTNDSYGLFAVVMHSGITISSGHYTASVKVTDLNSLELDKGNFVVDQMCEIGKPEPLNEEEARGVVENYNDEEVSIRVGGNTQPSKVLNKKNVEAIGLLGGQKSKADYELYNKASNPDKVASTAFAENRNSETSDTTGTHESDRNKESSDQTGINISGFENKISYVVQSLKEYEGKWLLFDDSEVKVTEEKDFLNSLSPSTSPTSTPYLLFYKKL
3',5'-cyclic-AMP phosphodiesterase 4B (Homo sapiens), sequence (Q07343 whole entry, looked up): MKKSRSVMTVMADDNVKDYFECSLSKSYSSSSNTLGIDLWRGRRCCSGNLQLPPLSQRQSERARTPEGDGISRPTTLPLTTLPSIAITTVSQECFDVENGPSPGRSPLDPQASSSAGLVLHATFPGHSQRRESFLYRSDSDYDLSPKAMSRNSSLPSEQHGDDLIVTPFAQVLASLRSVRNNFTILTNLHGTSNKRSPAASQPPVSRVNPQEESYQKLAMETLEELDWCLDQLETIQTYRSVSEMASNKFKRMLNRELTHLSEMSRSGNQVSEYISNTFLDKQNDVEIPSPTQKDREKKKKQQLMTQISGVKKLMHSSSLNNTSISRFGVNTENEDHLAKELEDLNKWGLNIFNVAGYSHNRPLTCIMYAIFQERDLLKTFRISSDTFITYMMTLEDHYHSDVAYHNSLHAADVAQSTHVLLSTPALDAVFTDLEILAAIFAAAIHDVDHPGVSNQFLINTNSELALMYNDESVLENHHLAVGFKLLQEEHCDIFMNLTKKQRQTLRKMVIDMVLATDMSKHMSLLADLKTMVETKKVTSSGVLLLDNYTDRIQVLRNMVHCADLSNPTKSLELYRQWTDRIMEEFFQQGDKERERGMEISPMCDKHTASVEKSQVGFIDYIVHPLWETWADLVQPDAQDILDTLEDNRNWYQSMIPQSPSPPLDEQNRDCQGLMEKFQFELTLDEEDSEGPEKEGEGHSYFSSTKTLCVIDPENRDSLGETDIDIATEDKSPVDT

CN1CC[C@@]23c4ccccc4N[C@H]1[C@]21CCN(C)[C@@H]3Nc2ccccc21
inactive: outcome [1] | Potency [2] | activity change, negative = inhibition [3] -9.09% | outcome [4] | Potency [5] > 20.6 µM | Potency [6] > 20.6 µM | Potency [7] | outcome [8] | activity change, negative = inhibition [9] -2.36% | Potency [10]
-11.8%: max response [9, 22]
-9.01%: max response [9, 21]

CS(=O)(=O)c1ccc([C@H](O)[C@H](CO)NC(=O)C(Cl)Cl)cc1
inactive: outcome [1] | Potency [2] | activity change, negative = inhibition [3] 1.44% | outcome [4] | Potency [5] > 20.6 µM | Potency [6] > 20.6 µM | outcome [8] | activity change, negative = inhibition [9] -0.717% | Potency [10] | Potency [11] | activity, negative = inhibition ([12]; parasite line A) -20.3% | activity, negative = inhibition ([12]; parasite line B) -19.1% | Potency [13] | Potency [14] | Potency [15] | Potency [16] | Potency [17] | Potency [18] | Potency [19]
5.27%: max response [9, 22]
3.5%: max response [9, 21]

CNC[C@H](O)c1ccc(OC(=O)C(C)(C)C)c(OC(=O)C(C)(C)C)c1
active: Potency [20] 10 µM
14.1%: max response [9, 21]
inactive: outcome [1] | Potency [2] | activity change, negative = inhibition [3] 1.95% | outcome [4] | Potency [5] > 20.6 µM | Potency [6] > 20.6 µM | Potency [7] | outcome [8] | activity change, negative = inhibition [9] 0.431% | activity, negative = inhibition ([12]; parasite line A) -7.03% | Potency [13] | Potency [14] | Potency [15] | Potency [16] | Potency [17] | Potency [18] | Potency [19]
16.1%: max response [9, 22]

CC(=O)[C@@]1(O)CC[C@H]2[C@H]3C[C@@H](C)C4=CC(=O)C=C[C@]4(C)[C@@]3(F)[C@@H](O)C[C@]21C
active: Potency [5] 0.00155 µM | Potency [6] 0.00821 µM
inactive: outcome [1] | Potency [2] | activity change, negative = inhibition [3] 5.97% | outcome [4] | Potency [7] | outcome [8] | activity change, negative = inhibition [9] -6.74% | Potency [10] | activity, negative = inhibition ([12]; parasite line A) -2.85% | activity, negative = inhibition ([12]; parasite line B) -0.507% | Potency [13] | Potency [14] | Potency [15] | Potency [16] | Potency [20] | Potency [17] | Potency [18] | Potency [19]
-19.8%: max response [9, 22]
-14.1%: max response [9, 21]

O=C1O[C@H](CN2CCOCC2)CN1/N=C\c1ccc([N+](=O)[O-])o1
-19.2%: max response [9, 21]
-26.5%: max response [9, 22]
inactive: outcome [1] | Potency [2] | activity change, negative = inhibition [3] -16.1% | outcome [4] | Potency [5] > 20.6 µM | Potency [6] > 20.6 µM | Potency [7] | outcome [8] | activity change, negative = inhibition [9] -9.12% | Potency [10] | Potency [11] | Potency [13] | Potency [14] | Potency [15] | Potency [16] | Potency [20] | Potency [17] | Potency [18] | Potency [19]

CC(=O)N[C@@H](CC(=O)O)C(=O)O
-4.28%: max response [9, 22]
-3.12%: max response [9, 21]
inactive: outcome [1] | Potency [2] | activity change, negative = inhibition [3] -10.7% | outcome [4] | Potency [5] > 20.6 µM | Potency [6] > 20.6 µM | Potency [7] | outcome [8] | activity change, negative = inhibition [9] -1.04% | Potency [10]

CC(=O)N(C[C@@H](C)C(=O)O)c1c(I)cc(I)c(N)c1I
2.03%: max response [9, 21]
3.33%: max response [9, 22]
inactive: outcome [1] | Potency [2] | activity change, negative = inhibition [3] -3.37% | outcome [4] | Potency [5] > 20.6 µM | Potency [6] > 20.6 µM | Potency [7] | outcome [8] | activity change, negative = inhibition [9] 0.163% | Potency [11] | activity, negative = inhibition ([12]; parasite line A) 4.38% | activity, negative = inhibition ([12]; parasite line B) 4.5% | Potency [13] | Potency [14] | Potency [15] | Potency [16] | Potency [20] | Potency [17] | Potency [18] | Potency [19]

COc1ccc([C@@H]2CC(=O)c3c(O)cc(O[C@H]4O[C@@H](CO[C@H]5O[C@@H](C)[C@@H](O)[C@@H](O)[C@@H]5O)[C@@H](O)[C@@H](O)[C@@H]4O)cc3O2)cc1O
-8.76%: max response [9, 22]
-12%: max response [9, 21]
inactive: outcome [1] | Potency [2] | activity change, negative = inhibition [3] 6.75% | outcome [4] | Potency [5] > 20.6 µM | Potency [6] > 20.6 µM | Potency [7] | outcome [8] | activity change, negative = inhibition [9] -0.902% | Potency [10] | Potency [11] | activity, negative = inhibition ([12]; parasite line A) 5.87% | activity, negative = inhibition ([12]; parasite line B) -4.16% | Potency [13] | Potency [14] | Potency [15] | Potency [16] | Potency [20] | Potency [17] | Potency [18] | Potency [19]

Cc1n[nH]c(=O)[nH]c1=O
-2.21%: max response [9, 21]
inactive: outcome [1] | Potency [2] | activity change, negative = inhibition [3] -10% | outcome [4] | Potency [5] > 20.6 µM | Potency [6] > 20.6 µM | Potency [7] | outcome [8] | activity change, negative = inhibition [9] 1.08% | Potency [10]
-2.22%: max response [9, 22]

C[C@]12C=CC(=O)C=C1CC[C@@H]1[C@H]3C[C@@H](O)[C@](O)(C(=O)CO)[C@@]3(C)C[C@H](O)[C@]12F
active: Potency [5] 0.108 µM | Potency [6] 0.0827 µM
6.57%: max response [9, 22]
inactive: outcome [1] | Potency [2] | activity change, negative = inhibition [3] 7.24% | outcome [4] | Potency [7] | outcome [8] | activity change, negative = inhibition [9] -1.03% | Potency [10]
6.41%: max response [9, 21]

CN(C)/N=N\c1nc[nH]c1C(N)=O
7.48%: max response [9, 22]
inactive: outcome [1] | Potency [2] | activity change, negative = inhibition [3] 3.5% | outcome [4] | Potency [5] > 20.6 µM | Potency [6] > 20.6 µM | Potency [7] | outcome [8] | activity change, negative = inhibition [9] 0.337% | Potency [10]
10.1%: max response [9, 21]
